Results as given in PubChem BioAssay (Tox21).
Inconclusive results are not listed. The source made the active and inactive calls. Unless noted, the call rests on the fitted dose curve; in most records, active means well fitted curve in the direction sought with a large enough effect in the repeat runs; inconclusive means weak or mixed curves; inactive means no such curve, though single readings can be large; an effect the other way counts as inactive or inconclusive.

Key:
[1] = qHTS assay for small molecule agonists of the p53 signaling pathway (AID 651631; calls by dose curve; further: nearly all actives have a fitted effect of over 15% in size)
Method in brief: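 Readout was fluorescence from the LiveBLAzer FRET substrate, applied for 2 h at room temperature after 16 h compound exposure at 37 °C. Cells were the p53RE-bla HCT-116 line, with beta-lactamase driven by p53 response elements.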

[2] = qHTS assay for small molecules that induce genotoxicity in human embryonic kidney cells expressing luciferase-tagged ATAD5 (AID 651632); further: nearly all actives have a fitted effect of over 15% in size
Method in brief: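 Cells were seeded at 2,000 per well, dosed with compound, and incubated 16 hr at 37C in 5% CO2. Luciferase activity was then quantified after a 30 min room-temperature incubation with Amplite.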

[3] = qHTS assay for small molecule agonists of the p53 signaling pathway - cell viability (AID 651633; calls by dose curve; further: series mostly up to about 83 µM; nearly all actives have a fitted effect of over 30% in size)
Method in brief: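 p53RE-bla cells, seeded at 4,000 per well and rested 5 h at 37 C/5% CO2, received compounds in DMSO for 16 h at 37 C. CellTiter-Glo was then added, and luminescence was read after 30 min at room temperature to gauge cytotoxicity.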

[4] = qHTS assay for small molecules that induce genotoxicity in human embryonic kidney cells expressing luciferase-tagged ATAD5 - cell viability (AID 651634; calls by dose curve; further: nearly all actives have a fitted effect of over 25% in size)
Method in brief: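 Cells (HEK293T, luciferase-tagged ATAD5) are seeded at 2,000 per well, dosed with compound or DMSO vehicle, and incubated 15.5 hr at 37C and 5% CO2. CellTiter-Fluor is added for 30 min before fluorescence is measured.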

[5] = qHTS assay for small molecule disruptors of the mitochondrial membrane potential - cell viability (AID 720634; calls by dose curve;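 further: human HepG2 liver cancer cells; series mostly up to about 83 µM; nearly all actives have a fitted effect of over 20% in size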)
Method in brief: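 Cytotoxicity was measured by ATP quantitation in HepG2 wells that had first been treated with compound for 1 hr and stained with m-MPI dye; CellTiter-Glo incubation was 30 min at room temperature.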

[6] = qHTS assay for small molecule disruptors of the mitochondrial membrane potential (AID 720635)
Method in brief: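 HepG2 cells (2,000/well) attached overnight at 37C, then took compound for 1 hr at 37C, 5% CO2. Mito-MPS dye was added for 30 min; fluorescence was read at 490/535 nm (monomers) and 540/590 nm (aggregates).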

[7] = qHTS assay to test for compound auto fluorescence at 590 nm (red) in HepG2 cells (AID 720674)
Method in brief: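 Rose Bengal sodium served as the red fluorophore standard. HepG2 monolayers (overnight attachment, MEM with 10% FBS) were exposed to test compounds for 1 hr at 37 C and read at Ex 540/Em 590 nm.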

[8] = qHTS assay to test for compound auto fluorescence at 535 nm (green) in HepG2 cells (AID 720675)
[9] = qHTS assay to test for compound auto fluorescence at 460 nm (blue) in HEK293 cells (AID 720678)
Method in brief: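 HEK293, 2,000 cells/well, 10% dialyzed FBS; attach 4-5 hr 37C; pin compound or DMSO; o/n 37C/5% CO2; fluorescence 405/460 nm; triamterene-equivalent units.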

[10] = qHTS assay to test for compound auto fluorescence at 590 nm (red) in HEK293 cells (AID 720679)
Method in brief: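 Intensity at 540nm excitation and 590nm emission is reported as Rose Bengal sodium-equivalent autofluorescence. Measurements followed overnight exposure (37C, 5% CO2) of HEK293 cells, 2,000 per well, to 23 nL compound.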

[11] = qHTS assay to test for compound auto fluorescence at 535 nm (green) in HEK293 cells (AID 720680)
[12] = qHTS assay to test for compound auto fluorescence at 460 nm (blue) in HEK293 cell free culture (AID 720681)
Method in brief: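 Test compounds were pinned into cell-free culture medium (DMEM with 10% FBS) and fluorescence was read directly at Ex/Em 405/460 nm. Signals were expressed as fluorescence equivalents of triamterene, with DMSO vehicle as control.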

[13] = qHTS assay to test for compound auto fluorescence at 535 nm (green) in HEK293 cell free culture (AID 720682)
Method in brief: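 Compounds were pin-transferred into cell-free DMEM with 10% FBS, and green fluorescence was read at excitation 485 nm and emission 535 nm. Intensities were expressed as fluorescein-equivalent values.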

[14] = qHTS assay to test for compound auto fluorescence at 590 nm (red) in HEK293 cell free culture (AID 720683)
Method in brief: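 Tox21 10K library compounds were pinned into cell-free DMEM with 10% FBS and fluorescence was read at excitation 540 nm. Activity is expressed as Rose Bengal sodium equivalency.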

[15] = qHTS assay to test for compound auto fluorescence at 590 nm (red) in HepG2 cell free culture (AID 720684)
Method in brief: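 Ex 540 / Em 590 nm read of compound in cell-free MEM (10% FBS). Rose Bengal sodium reference.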

[16] = qHTS assay to test for compound auto fluorescence at 460 nm (blue) in HepG2 cell free culture (AID 720685)
Method in brief: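 Cell-free plates of MEM plus 10% FBS received 23 nL compound or DMSO vehicle; blue-channel (405/460 nm) intensity scored against triamterene as reference fluorophore.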

[17] = qHTS assay to test for compound auto fluorescence at 535 nm (green) in HepG2 cell free culture (AID 720686)
[18] = qHTS assay to test for compound auto fluorescence at 460 nm (blue) in HepG2 cells (AID 720687)
Method in brief: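 Cells (2,000/well in MEM with 10% FBS) attached overnight at 37 C, then were exposed to compound or DMSO for 1 hr at 37 C, 5% CO2. Fluorescence read at Ex/Em 405/460 nm, expressed as triamterene-equivalent signal.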

[19] = target: Glucocorticoid receptor (Homo sapiens) (UniProt P04150); test: qHTS assay to identify small molecule agonists of the glucocorticoid receptor (GR) signaling pathway (AID 720691; active means well fitted activation curve with a large enough effect in the signal ratio in the repeat runs, not every such curve was filed as active; the % refers to the signal ratio)
Method in brief: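 Steps: seed GR-bla HeLa cells, incubate 4 h at 37 C/5% CO2; pin-transfer DMSO-dissolved compounds; incubate 18 h at 37 C; add LiveBLAzer B/G FRET substrate; after 2 h at room temperature, measure fluorescence.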

[20] = target: Glucocorticoid receptor (Homo sapiens) (UniProt P04150); test: qHTS assay to identify small molecule antagonists of the glucocorticoid receptor (GR) signaling pathway (AID 720692; active means well fitted inhibition curve with a large enough effect in the signal ratio in the repeat runs, not every such curve was filed as active; the % refers to the signal ratio)
Method in brief: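 Antagonism was scored as loss of dexamethasone-driven (5 nM final) reporter signal in HeLa cells bearing a glucocorticoid response element–beta-lactamase construct, after 18 h compound exposure at 37 C and 2 h FRET substrate loading.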

Measured: Potency

Sequence of Glucocorticoid receptor (Homo sapiens) (P04150 whole entry, looked up): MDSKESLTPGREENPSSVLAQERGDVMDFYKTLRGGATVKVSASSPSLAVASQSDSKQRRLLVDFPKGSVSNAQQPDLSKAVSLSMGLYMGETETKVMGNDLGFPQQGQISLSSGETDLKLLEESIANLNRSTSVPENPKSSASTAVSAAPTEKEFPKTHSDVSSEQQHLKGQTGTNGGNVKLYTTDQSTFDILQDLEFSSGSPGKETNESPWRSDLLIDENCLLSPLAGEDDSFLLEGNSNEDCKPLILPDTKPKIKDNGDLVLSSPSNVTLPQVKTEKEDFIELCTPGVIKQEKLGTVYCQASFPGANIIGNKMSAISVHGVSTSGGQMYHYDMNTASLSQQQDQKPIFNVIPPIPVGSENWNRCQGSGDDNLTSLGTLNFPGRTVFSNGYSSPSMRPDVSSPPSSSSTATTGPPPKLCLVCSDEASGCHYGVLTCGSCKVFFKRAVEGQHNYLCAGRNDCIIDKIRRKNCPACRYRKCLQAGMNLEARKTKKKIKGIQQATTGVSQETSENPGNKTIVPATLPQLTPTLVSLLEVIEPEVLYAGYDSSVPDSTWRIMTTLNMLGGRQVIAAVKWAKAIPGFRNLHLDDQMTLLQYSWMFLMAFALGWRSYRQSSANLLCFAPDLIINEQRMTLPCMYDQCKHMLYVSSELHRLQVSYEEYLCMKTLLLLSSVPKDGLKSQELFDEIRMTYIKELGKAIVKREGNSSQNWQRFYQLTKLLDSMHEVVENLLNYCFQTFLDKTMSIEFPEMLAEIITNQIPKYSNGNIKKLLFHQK

OC[C@H]1O[C@@H](O[C@@H]2[C@@H](CO)O[C@](O)(CO)[C@H]2O)[C@H](O)[C@@H](O)[C@H]1O
inactive: all assays above

c1ccc(-c2nn[nH]n2)cc1
not listed: [12] | [20]
inactive: all other assays above

CC(N)CCCC(C)(C)O (configuration not stated)
not listed: [12]
inactive: all other assays above

CCCCSCCCC
not listed: [20]
inactive: all other assays above

C=CCSSCCC
not listed: [12] | [20]
inactive: all other assays above

O=C(O)CCCCCC(=O)O
not listed: [20]
inactive: all other assays above

Cc1ccnc(N)c1
inactive: all assays above

CC(CO)(CO)CO
inactive: all assays above

O=C(Cl)c1ccccc1[N+](=O)[O-]
not listed: [20]
inactive: all other assays above

CC(C)=CCC/C(C)=C/COC=O
not listed: [19] | [20]
inactive: all other assays above

N#Cc1cscn1
not listed: [19] | [20]
inactive: all other assays above

COC(=O)/C=C\C(=O)O
inactive: all assays above

Cc1ccc(C(C)NC(=O)[C@@H](NC(=O)OC(C)C)C(C)C)cc1 (some centres not stated)
not listed: [20]
inactive: all other assays above

CC1(C)Cc2cccc(N)c2O1
inactive: all assays above
